Source: PubChem BioAssay (NCI)
This is part of a sample that, as a whole, favours compounds with a hit. Of some 83,000 tested, about 20% had one in any assay.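 Treatment: one concentration, 48 hours, 96-well format. Scoring: percent growth, with anything below 10 considered active.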 Active and inactive are the calls of the source.

Assays:
Experiment in all cases: NCI-60 one-dose screen, 48 h (100 = growth as untreated, 0 = no growth, -100 = all killed)
A549/ATCC NSCLC = settings: 10 µM unless noted
DU-145 prostate = settings: 10 µM unless noted
RXF 393 renal = settings: 10 µM unless noted
SF-295 CNS = settings: 10 µM unless noted
SF-539 CNS = settings: 10 µM unless noted
UACC-257 melanoma = settings: 10 µM unless noted
HCT-15 colon = settings: 10 µM
HT29 colon = settings: 10 µM unless noted
SNB-75 CNS = settings: 10 µM unless noted
SK-MEL-5 melanoma = settings: 10 µM unless noted
LOX IMVI melanoma = settings: 10 µM unless noted
SK-MEL-2 melanoma = settings: 10 µM unless noted
ACHN renal = settings: 10 µM unless noted
CAKI-1 renal = settings: 10 µM unless noted
A498 renal = settings: 10 µM unless noted
HL-60(TB) leukemia = settings: 10 µM unless noted
MOLT-4 leukemia = settings: 10 µM
OVCAR-8 ovarian = settings: 10 µM unless noted
IGROV1 ovarian = settings: 10 µM
HS 578T breast = settings: 10 µM unless noted

Measured: growth

Cc1ccc(C[As+](c2ccccc2)(c2ccccc2)c2ccccc2)cc1
active: A549/ATCC NSCLC 7.2% | RXF 393 renal 8.64% | SF-295 CNS -15.6% | UACC-257 melanoma -17.5% | HT29 colon -3.93% | SK-MEL-5 melanoma -65.3% | LOX IMVI melanoma -26.6% | SK-MEL-2 melanoma -16.9% | A498 renal -11% | HL-60(TB) leukemia -26.8% | OVCAR-8 ovarian 9.13% | IGROV1 ovarian 9.49%
inactive: DU-145 prostate 23.8% | SF-539 CNS 24.1% | HCT-15 colon 75.9% | SNB-75 CNS 15.1% | ACHN renal 49% | CAKI-1 renal 60.1% | MOLT-4 leukemia 14% | HS 578T breast 21%

CC1(C)CC2(CC(C)(C)c3cc(O)c(O)cc32)c2cc(O)c(O)cc21
inactive: A549/ATCC NSCLC 97.2% | DU-145 prostate 98.8% | RXF 393 renal 85.8% | SF-295 CNS 96.1% | SF-539 CNS 98.4% | UACC-257 melanoma 109% | HCT-15 colon 89.5% | HT29 colon 114% | SNB-75 CNS 81.2% | SK-MEL-5 melanoma 92.5% | LOX IMVI melanoma 94.8% | SK-MEL-2 melanoma 110% | ACHN renal 96.1% | CAKI-1 renal 92.3% | A498 renal 99.4% | HL-60(TB) leukemia 104% | MOLT-4 leukemia 71.6% | OVCAR-8 ovarian 97.3% | IGROV1 ovarian 98.4% | HS 578T breast 89.2%

CC1(C)N=C(N)N=C(N)N1c1cccc(C(=O)Nc2cccc(S(=O)(=O)F)c2)c1
inactive: A549/ATCC NSCLC 104% | DU-145 prostate 114% | RXF 393 renal 92.2% | SF-295 CNS 84.9% | UACC-257 melanoma 93.9% | HT29 colon 109% | SNB-75 CNS 80.2% | SK-MEL-5 melanoma 99.8% | LOX IMVI melanoma 99.7% | SK-MEL-2 melanoma 114% | CAKI-1 renal 98.8% | A498 renal 73.9% | HL-60(TB) leukemia 103% | MOLT-4 leukemia 112% | OVCAR-8 ovarian 100% | IGROV1 ovarian 105% | HS 578T breast 92.7%
active: ACHN renal -26%

CC(=O)C1C(=O)N(C)C(=O)N(C)C1=O
inactive: A549/ATCC NSCLC 96.1% | DU-145 prostate 111% | RXF 393 renal 107% | SF-539 CNS 92% | UACC-257 melanoma 98.6% | HCT-15 colon 93.4% | HT29 colon 102% | SNB-75 CNS 92.1% | SK-MEL-5 melanoma 99.7% | LOX IMVI melanoma 107% | SK-MEL-2 melanoma 108% | ACHN renal 95.4% | CAKI-1 renal 102% | A498 renal 83.2% | HL-60(TB) leukemia 104% | MOLT-4 leukemia 104% | OVCAR-8 ovarian 109% | IGROV1 ovarian 113% | HS 578T breast 107%

CC1COC(=O)C1 (centres undefined)
inactive: A549/ATCC NSCLC 101% | DU-145 prostate 104% | RXF 393 renal 103% | SF-295 CNS 99.8% | SF-539 CNS 96.4% | UACC-257 melanoma 104% | HCT-15 colon 105% | HT29 colon 98.2% | SNB-75 CNS 81.9% | SK-MEL-5 melanoma 99.6% | LOX IMVI melanoma 100% | SK-MEL-2 melanoma 99.3% | ACHN renal 108% | CAKI-1 renal 96.1% | A498 renal 89.2% | HL-60(TB) leukemia 105% | MOLT-4 leukemia 102% | OVCAR-8 ovarian 104% | IGROV1 ovarian 103% | HS 578T breast 99.2%

CN1CC2CCC(C1)C2=O
inactive: A549/ATCC NSCLC 102% | DU-145 prostate 115% | RXF 393 renal 119% | SF-539 CNS 105% | UACC-257 melanoma 102% | HCT-15 colon 106% | HT29 colon 100% | SNB-75 CNS 89.3% | SK-MEL-5 melanoma 101% | LOX IMVI melanoma 98.1% | SK-MEL-2 melanoma 95.5% | ACHN renal 102% | CAKI-1 renal 91.7% | A498 renal 110% | HL-60(TB) leukemia 96.3% | MOLT-4 leukemia 91.3% | OVCAR-8 ovarian 104% | IGROV1 ovarian 93.8% | HS 578T breast 108%

CCCCn1cc(C(=O)/C(C#N)=C/c2cc3ccccc3nc2Cl)c2cc(OC)ccc21
inactive: A549/ATCC NSCLC 102% | DU-145 prostate 104% | SF-295 CNS 95.9% | SF-539 CNS 89% | UACC-257 melanoma 98.5% | HCT-15 colon 94.3% | HT29 colon 89.9% | SNB-75 CNS 75.4% | LOX IMVI melanoma 74% | SK-MEL-2 melanoma 115% | ACHN renal 79% | CAKI-1 renal 75% | A498 renal 94.8% | HL-60(TB) leukemia 88.7% | MOLT-4 leukemia 67.8% | OVCAR-8 ovarian 75.1% | IGROV1 ovarian 61.2% | HS 578T breast 88.6%

C1CNC2CCCC2C1 (centres undefined)
inactive: A549/ATCC NSCLC 110% | DU-145 prostate 107% | RXF 393 renal 93.1% | SF-295 CNS 104% | SF-539 CNS 102% | UACC-257 melanoma 106% | HCT-15 colon 99.2% | HT29 colon 102% | SNB-75 CNS 86.3% | SK-MEL-5 melanoma 96.7% | LOX IMVI melanoma 101% | SK-MEL-2 melanoma 106% | ACHN renal 103% | CAKI-1 renal 103% | A498 renal 107% | HL-60(TB) leukemia 117% | MOLT-4 leukemia 116% | OVCAR-8 ovarian 106% | IGROV1 ovarian 117% | HS 578T breast 111%
